Experimental data taken from PubChem BioAssay (EPA / NIEHS).
“And” between values parts separate entries of the source, which are not always exact repeats. Equal entries are not always repeated. Inconclusive results are not listed. Some structures have more than one record in an assay (separate samples or runs), and their calls can disagree. The source made the active and inactive calls. The calls were made as follows, unless noted: active = hit-call score of the fitted dose curve at least 0.9, where 1 is the maximum; inactive = score below 0.9.

Key:
[1] = ATG_NFI_CIS: Attagene CIS-FACTORIAL HepG2 Assay for human Nuclear Factor I (NFI) (AID 2282989); conditions: HepG2 cis-regulatory reporter, NFI response element transcription; actives raise or lower the signal
Summary of the method: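 HepG2 cells transiently transfected with cis-element-driven multiplexed reporter transcription units, dosed for 24 h. Reporter mRNA quantified by RT-PCR, fluorescent labelling, HpaI digestion and capillary electrophoresis; bidirectional fit versus DMSO baseline.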

[2] = target: Myc proto-oncogene protein (Homo sapiens) (UniProt P01106); assay: ATG_Myc_CIS: Attagene CIS-FACTORIAL HepG2 Assay for human Myelocytomatosis (Myc) Proto-Oncogene Transcription Factor (AID 2282990); conditions: HepG2, Attagene cis-reporter transcription factor activity; actives raise or lower the signal
Summary of the method: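 Multiplexed cis-reporter transcription in HepG2 cells after 24 h chemical treatment. Reporter mRNA measured by RT-PCR and capillary electrophoresis fluorescence; activity fitted bidirectionally against DMSO control.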

[3] = ATG_NF_kB_CIS: Attagene CIS-FACTORIAL HepG2 Assay for human Nuclear Factor Kappa B (NF-kB) (AID 2282991); conditions: HepG2 Attagene cis-factorial NF-kB reporter mRNA; actives raise or lower the signal
Summary of the method: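 After 24 h compound incubation, transfected HepG2 cells yield total RNA; reporter cDNA is PCR-amplified, end-labelled with 6-FAM, HpaI-digested and analysed on a genetic analyser. Endogenous factor activity, DMSO-referenced bidirectional fit.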

[4] = ATG_NRF2_ARE_CIS: Attagene CIS-FACTORIAL HepG2 Assay for human Nuclear Factor Erythroid 2 Related Factor 2 (NFR2) response to Antioxidant Response Elements (ARE) (AID 2282992); conditions: HepG2 Attagene ARE/NRF2 reporter, transcription factor activity; actives raise or lower the signal
Summary of the method: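 Endogenous transcription factor activity read out as reporter transcript levels (RT-PCR plus capillary electrophoresis, fluorescence) in transiently transfected HepG2 cells. Measured at 24 h after dosing; gain or loss of signal fitted versus DMSO.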

[5] = ATG_Oct_MLP_CIS: Attagene CIS-FACTORIAL HepG2 Assay for human Octamer-Binding Transcription Factor (Oct) (AID 2282993); conditions: HepG2 Attagene cis-factorial Oct reporter, mRNA; actives raise or lower the signal
Summary of the method: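 HepG2 cells transiently transfected with cis-promoter-driven multiplexed reporter transcription units, dosed for 24 h. Reporter mRNA quantified by RT-PCR, fluorescent labelling, HpaI digestion and capillary electrophoresis; bidirectional fits versus DMSO baseline.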

[6] = target: Cellular tumor antigen p53 (Homo sapiens) (UniProt P04637); assay: ATG_p53_CIS: Attagene CIS-FACTORIAL HepG2 Assay for human p53 Transcription Factor (AID 2282994); conditions: HepG2 p53 cis-element reporter, Attagene mRNA; actives raise or lower the signal
Summary of the method: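 Endogenous p53 activity read in transiently transfected HepG2 from a cis-element-driven reporter transcript after 24 h exposure. RNA reverse-transcribed, PCR-amplified, fluorescently labelled and sized by capillary electrophoresis; gain or loss fitted against DMSO baseline.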

[7] = target: Peroxisome proliferator-activated receptor gamma (Homo sapiens) (UniProt P37231); assay: ATG_PPARg_TRANS: Attagene TRANS-FACTORIAL HepG2 Assay for human Peroxisome Proliferator-activated Receptor-gamma (PPARg) (AID 2283007; active = hit-call score of the fitted dose curve at least 0.9, where 1 is the maximum)
Summary of the method: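 Liver-derived HepG2 cells expressing an exogenous NR-Gal4 chimera alongside GAL4-UAS reporter genes; 24 h exposure. Fluorescence of reporter RT-PCR products, separated by capillary electrophoresis, gives mRNA induction relative to DMSO.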

[8] = target: human Peroxisome Proliferator-activated Receptor delta (PPARd), PPARD (gene 5467) (UniProt Q03181); assay: ATG_PPARd_TRANS: Attagene TRANS-FACTORIAL HepG2 Assay for human Peroxisome Proliferator-activated Receptor delta (PPARd) (AID 2283002; active = hit-call score of the fitted dose curve at least 0.9, where 1 is the maximum)
Summary of the method: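 Multiplexed trans-activation format: HepG2 liver cells expressing exogenous NR-Gal4 chimeras and GAL4-UAS reporters were exposed for 24 h. Reporter mRNA was detected by RT-PCR with capillary electrophoresis fluorescence; activity fitted as gain of signal relative to DMSO.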

[9] = target: human Retinoic Acid Receptor beta (RARb), RARB (gene 5915) (UniProt P10826); assay: ATG_RARb_TRANS: Attagene TRANS-FACTORIAL HepG2 Assay for human Retinoic Acid Receptor beta (AID 2283004; active = hit-call score of the fitted dose curve at least 0.9, where 1 is the maximum)
Summary of the method: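 Induction of reporter mRNA from a chimeric RARb-Gal4 construct was measured by RT-PCR, FAM labelling, HpaI digestion and capillary electrophoresis. Measurements followed 24 h compound treatment of transiently transfected human HepG2 liver cells, with DMSO as baseline.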

[10] = target: Nuclear receptor subfamily 1 group I member 2 (Homo sapiens) (UniProt O75469); assay: ATG_PXR_TRANS: Attagene TRANS-FACTORIAL HepG2 Assay for human Pregnane X Receptor (PXR) (AID 2283008; active = hit-call score of the fitted dose curve at least 0.9, where 1 is the maximum)
Summary of the method: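 Transactivation by exogenous PXR–GAL4 fusion measured as reporter transcript induction after 24 h compound treatment of transfected human HepG2 cells. Read-out via RT-PCR and capillary electrophoresis of labelled fragments, fitted upward relative to DMSO.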

[11] = target: human Retinoic Acid Receptor gamma (RARg), RARG (gene 5916) (UniProt P13631); assay: ATG_RARg_TRANS: Attagene TRANS-FACTORIAL HepG2 Assay for human Retinoic Acid Receptor gamma (RARg) (AID 2283009; active = hit-call score of the fitted dose curve at least 0.9, where 1 is the maximum)
Summary of the method: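 Gain-of-signal relative to DMSO is reported from fluorescent capillary electrophoresis of RT-PCR reporter products. These came from HepG2 cells expressing transfected RARg-GAL4 chimeras with UAS reporters, harvested 24 h after dosing.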

[12] = BSK_3C_TissueFactor: BioMAP Diversity Plus: 3C Assay for Tissue Factor Biomarker Activity (AID 2282997); conditions: BioMAP 3C HUVEC, tissue factor biomarker readout; actives raise or lower the signal
Summary of the method: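 Tissue factor on primary human umbilical vein endothelium was read by ELISA 24 h after dosing, gain or loss relative to DMSO. Cytotoxicity ran alongside via SRB (0.1%, TCA-fixed, 560 nm).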

[13] = BSK_3C_uPAR: BioMAP Diversity Plus: 3C Assay for Urokinase-type plasminogen activator receptor (uPAR) Biomarker Activity (AID 2282998); conditions: BioMAP 3C HUVEC, uPAR biomarker ELISA; actives raise or lower the signal
Summary of the method: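 Human umbilical vein endothelial primary cells were exposed to test chemical for 24 h. Cell-surface uPAR was then quantified by ELISA, and responses were fitted bidirectionally against DMSO as negative control and baseline.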

[14] = BSK_3C_VCAM1: BioMAP Diversity Plus: 3C Assay for Vascular cell adhesion molecule 1 (VCAM1) Biomarker Activity (AID 2282999); conditions: BioMAP 3C HUVEC, VCAM1 ELISA, cytokine-stimulated; actives raise or lower the signal
Summary of the method: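 Vascular primary endothelium (human umbilical vein) was exposed to chemicals and assayed 24 h later. VCAM-1 levels came from ELISA, with DMSO serving as baseline for bidirectional fitting.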

[15] = BSK_4H_Eotaxin3: BioMAP Diversity Plus: 4H Assay for Eotaxin 3 Biomarker Activity (AID 2283000); conditions: primary human endothelial cells (HUVEC); actives raise or lower the signal
Summary of the method: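 Human umbilical vein endothelial cells (BSK_4H system) dosed with test chemical; Eotaxin-3 (CCL26) measured by ELISA 24 h after dosing. Bidirectional curve fitting relative to DMSO negative control as baseline.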

[16] = read-out: Intercellular Adhesion Molecule 1 (ICAM1), ICAM1 (gene 3383); assay: BSK_3C_ICAM1: BioMAP Diversity Plus: 3C Assay for Intercellular Adhesion Molecule 1 (ICAM1) Biomarker Activity (AID 2283003); conditions: primary human endothelial cells (HUVEC); actives raise or lower the signal
Summary of the method: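 Using DMSO as baseline, bidirectional curve fitting was applied to ICAM-1 ELISA signals from HUVEC in the 3C system, measured 24 h after compound addition.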

[17] = target: human RAR-related Orphan Receptor beta (RORb), RORB (gene 6096) (UniProt Q92753); assay: ATG_RORb_TRANS: Attagene TRANS-FACTORIAL HepG2 Assay for human RAR-related Orphan Receptor beta (RORb) (AID 2283010; active = hit-call score of the fitted dose curve at least 0.9, where 1 is the maximum)
Summary of the method: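 Multiplexed transcription-factor reporter assay: HepG2 cells transiently carrying NR-Gal4/GAL4-UAS constructs, 24 h treatment, mRNA quantified by RT-PCR plus capillary electrophoresis fluorescence; activity scored as induction over DMSO.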

[18] = target: human Peroxisome Proliferator-activated Receptor alpha (PPARa), PPARA (gene 5465) (UniProt Q07869); assay: ATG_PPARa_TRANS: Attagene TRANS-FACTORIAL HepG2 Assay for human Peroxisome Proliferator-activated Receptor alpha (PPARa) (AID 2283001; active = hit-call score of the fitted dose curve at least 0.9, where 1 is the maximum;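 as to AC50: potency for gain of reporter signal over DMSO so agonist or activator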)
Summary of the method: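 Exposure: 24 h, transiently transfected HepG2 cells. Endpoint: GAL4-UAS reporter mRNA, RT-PCR with capillary electrophoresis fluorescence. Baseline: DMSO; increases fitted.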

[19] = target: Retinoic acid receptor alpha (Homo sapiens) (UniProt P10276); assay: ATG_RARa_TRANS: Attagene TRANS-FACTORIAL HepG2 Assay for human Retinoic Acid Receptor alpha (RARa) (AID 2283005; active = hit-call score of the fitted dose curve at least 0.9, where 1 is the maximum)
Summary of the method: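 HepG2 cells transiently transfected with multiple reporter units expressing chimeric RARα-GAL4 fusion, with GAL4-UAS-driven reporters. After 24 h compound exposure, reporter mRNA induction quantified by RT-PCR and capillary electrophoresis with fluorescent labeling; gain-of-signal fitted relative to DMSO control.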

Measured: AC50

Chain of human Peroxisome Proliferator-activated Receptor delta (PPARd), PPARD (gene 5467) (Q03181 whole entry, looked up, the tested form may be a part): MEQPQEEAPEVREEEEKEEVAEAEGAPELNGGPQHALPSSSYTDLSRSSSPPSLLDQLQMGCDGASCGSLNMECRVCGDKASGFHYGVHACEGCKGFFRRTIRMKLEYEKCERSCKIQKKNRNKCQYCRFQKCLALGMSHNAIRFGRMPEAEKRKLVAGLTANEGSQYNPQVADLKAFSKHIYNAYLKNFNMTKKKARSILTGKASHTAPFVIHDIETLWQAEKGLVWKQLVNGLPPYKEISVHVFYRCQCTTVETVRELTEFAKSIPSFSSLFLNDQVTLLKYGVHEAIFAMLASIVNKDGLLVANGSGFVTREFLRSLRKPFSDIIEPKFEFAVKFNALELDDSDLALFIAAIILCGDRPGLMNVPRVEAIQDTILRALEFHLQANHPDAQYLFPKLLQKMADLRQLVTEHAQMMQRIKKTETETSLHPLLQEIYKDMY
Chain of Peroxisome proliferator-activated receptor gamma (Homo sapiens) (P37231 whole entry, looked up, the tested form may be a part): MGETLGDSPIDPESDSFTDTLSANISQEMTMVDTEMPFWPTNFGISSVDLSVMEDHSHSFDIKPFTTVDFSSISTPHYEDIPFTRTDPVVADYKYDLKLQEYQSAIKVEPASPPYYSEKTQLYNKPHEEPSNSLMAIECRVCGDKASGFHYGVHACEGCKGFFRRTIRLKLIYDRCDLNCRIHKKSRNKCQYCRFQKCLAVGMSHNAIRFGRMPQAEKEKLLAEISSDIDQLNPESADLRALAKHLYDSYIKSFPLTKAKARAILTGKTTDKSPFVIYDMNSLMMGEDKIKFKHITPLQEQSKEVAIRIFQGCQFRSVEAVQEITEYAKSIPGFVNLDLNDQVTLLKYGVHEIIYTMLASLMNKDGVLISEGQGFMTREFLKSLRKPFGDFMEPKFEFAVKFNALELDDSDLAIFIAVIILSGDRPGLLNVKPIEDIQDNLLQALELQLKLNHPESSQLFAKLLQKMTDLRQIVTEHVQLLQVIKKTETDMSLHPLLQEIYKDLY
Chain of human RAR-related Orphan Receptor beta (RORb), RORB (gene 6096) (Q92753 whole entry, looked up, the tested form may be a part): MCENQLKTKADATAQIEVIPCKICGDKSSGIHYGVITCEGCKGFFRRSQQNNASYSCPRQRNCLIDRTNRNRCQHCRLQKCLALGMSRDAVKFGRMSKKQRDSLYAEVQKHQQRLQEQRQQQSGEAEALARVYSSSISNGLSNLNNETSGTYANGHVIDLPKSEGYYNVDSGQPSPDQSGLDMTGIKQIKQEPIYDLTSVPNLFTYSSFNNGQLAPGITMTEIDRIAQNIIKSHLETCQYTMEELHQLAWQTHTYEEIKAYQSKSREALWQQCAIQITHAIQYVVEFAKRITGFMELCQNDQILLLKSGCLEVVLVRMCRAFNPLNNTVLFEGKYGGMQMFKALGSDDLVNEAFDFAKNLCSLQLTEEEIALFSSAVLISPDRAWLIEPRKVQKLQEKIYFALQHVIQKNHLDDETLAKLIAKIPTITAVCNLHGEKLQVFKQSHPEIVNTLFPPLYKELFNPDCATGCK
Chain of Cellular tumor antigen p53 (Homo sapiens) (P04637 whole entry, looked up): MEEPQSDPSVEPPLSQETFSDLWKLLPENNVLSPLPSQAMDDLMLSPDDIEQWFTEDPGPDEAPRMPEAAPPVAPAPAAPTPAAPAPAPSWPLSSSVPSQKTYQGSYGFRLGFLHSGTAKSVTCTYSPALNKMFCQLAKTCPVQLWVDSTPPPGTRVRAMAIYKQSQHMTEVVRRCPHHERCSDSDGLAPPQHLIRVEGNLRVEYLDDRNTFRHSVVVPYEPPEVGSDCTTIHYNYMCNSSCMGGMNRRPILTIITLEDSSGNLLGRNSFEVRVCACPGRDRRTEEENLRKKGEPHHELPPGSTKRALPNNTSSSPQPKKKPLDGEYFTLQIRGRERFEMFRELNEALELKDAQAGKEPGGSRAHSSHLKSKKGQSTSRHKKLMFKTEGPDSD
Chain of human Retinoic Acid Receptor gamma (RARg), RARG (gene 5916) (P13631 whole entry, looked up, the tested form may be a part): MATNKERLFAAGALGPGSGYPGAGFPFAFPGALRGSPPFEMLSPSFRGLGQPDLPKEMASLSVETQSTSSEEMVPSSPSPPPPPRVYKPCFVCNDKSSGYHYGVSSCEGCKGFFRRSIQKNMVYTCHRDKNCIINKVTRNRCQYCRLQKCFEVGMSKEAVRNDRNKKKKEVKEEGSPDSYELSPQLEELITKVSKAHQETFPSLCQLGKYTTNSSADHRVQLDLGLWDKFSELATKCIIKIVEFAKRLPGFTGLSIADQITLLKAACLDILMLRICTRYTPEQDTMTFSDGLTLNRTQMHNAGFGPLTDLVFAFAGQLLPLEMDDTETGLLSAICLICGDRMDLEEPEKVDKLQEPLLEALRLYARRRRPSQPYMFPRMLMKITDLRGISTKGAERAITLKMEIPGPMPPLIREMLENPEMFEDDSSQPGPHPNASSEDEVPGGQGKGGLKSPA
Chain of Myc proto-oncogene protein (Homo sapiens) (P01106 whole entry, looked up): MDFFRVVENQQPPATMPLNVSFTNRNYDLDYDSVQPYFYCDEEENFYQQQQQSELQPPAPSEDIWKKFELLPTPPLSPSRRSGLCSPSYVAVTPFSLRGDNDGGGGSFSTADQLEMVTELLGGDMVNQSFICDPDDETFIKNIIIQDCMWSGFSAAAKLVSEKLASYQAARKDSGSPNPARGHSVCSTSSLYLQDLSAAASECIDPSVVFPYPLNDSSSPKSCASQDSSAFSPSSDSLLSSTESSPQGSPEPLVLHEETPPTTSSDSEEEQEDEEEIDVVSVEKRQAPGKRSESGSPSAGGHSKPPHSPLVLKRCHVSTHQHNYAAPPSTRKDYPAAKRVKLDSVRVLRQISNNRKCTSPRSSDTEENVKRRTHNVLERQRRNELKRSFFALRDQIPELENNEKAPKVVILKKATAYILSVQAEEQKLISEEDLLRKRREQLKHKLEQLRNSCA
Chain of Nuclear receptor subfamily 1 group I member 2 (Homo sapiens) (O75469 whole entry, looked up, the tested form may be a part): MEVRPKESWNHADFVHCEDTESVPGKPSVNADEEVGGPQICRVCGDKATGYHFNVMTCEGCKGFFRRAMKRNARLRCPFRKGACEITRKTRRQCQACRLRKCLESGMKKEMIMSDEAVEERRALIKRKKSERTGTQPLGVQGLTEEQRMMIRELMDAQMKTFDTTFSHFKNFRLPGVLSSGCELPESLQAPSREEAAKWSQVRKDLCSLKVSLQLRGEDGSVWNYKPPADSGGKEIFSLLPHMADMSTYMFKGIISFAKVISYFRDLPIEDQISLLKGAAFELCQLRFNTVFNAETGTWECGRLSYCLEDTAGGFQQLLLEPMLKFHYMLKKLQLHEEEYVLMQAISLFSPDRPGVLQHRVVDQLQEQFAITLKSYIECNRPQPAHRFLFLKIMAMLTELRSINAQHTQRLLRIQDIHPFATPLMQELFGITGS
Chain of human Peroxisome Proliferator-activated Receptor alpha (PPARa), PPARA (gene 5465) (Q07869 whole entry, looked up, the tested form may be a part): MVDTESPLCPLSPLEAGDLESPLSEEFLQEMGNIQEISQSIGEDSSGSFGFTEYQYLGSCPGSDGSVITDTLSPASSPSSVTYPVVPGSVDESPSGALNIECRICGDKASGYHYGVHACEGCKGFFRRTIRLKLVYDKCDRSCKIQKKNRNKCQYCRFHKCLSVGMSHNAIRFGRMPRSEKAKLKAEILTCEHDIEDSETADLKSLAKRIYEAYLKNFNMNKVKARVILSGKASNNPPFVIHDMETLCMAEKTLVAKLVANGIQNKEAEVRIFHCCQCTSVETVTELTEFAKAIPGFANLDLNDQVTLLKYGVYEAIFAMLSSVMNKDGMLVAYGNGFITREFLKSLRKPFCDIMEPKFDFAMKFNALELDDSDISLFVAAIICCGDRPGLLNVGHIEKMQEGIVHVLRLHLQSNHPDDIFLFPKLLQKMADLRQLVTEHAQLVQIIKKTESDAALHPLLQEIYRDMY
Chain of human Retinoic Acid Receptor beta (RARb), RARB (gene 5915) (P10826 whole entry, looked up, the tested form may be a part): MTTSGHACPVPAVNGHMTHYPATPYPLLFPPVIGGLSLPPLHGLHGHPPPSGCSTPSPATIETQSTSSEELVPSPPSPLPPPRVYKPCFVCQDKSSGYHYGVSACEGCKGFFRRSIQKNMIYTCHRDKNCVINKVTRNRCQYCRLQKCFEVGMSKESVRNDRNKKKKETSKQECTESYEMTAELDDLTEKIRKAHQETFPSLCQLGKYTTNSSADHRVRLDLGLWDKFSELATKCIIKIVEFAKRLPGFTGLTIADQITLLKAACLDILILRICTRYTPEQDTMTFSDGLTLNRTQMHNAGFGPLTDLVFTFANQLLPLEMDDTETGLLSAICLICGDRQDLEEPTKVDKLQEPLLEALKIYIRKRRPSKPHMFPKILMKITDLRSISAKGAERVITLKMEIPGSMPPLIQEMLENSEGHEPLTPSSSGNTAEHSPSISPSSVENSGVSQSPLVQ
Chain of Retinoic acid receptor alpha (Homo sapiens) (P10276 whole entry, looked up, the tested form may be a part): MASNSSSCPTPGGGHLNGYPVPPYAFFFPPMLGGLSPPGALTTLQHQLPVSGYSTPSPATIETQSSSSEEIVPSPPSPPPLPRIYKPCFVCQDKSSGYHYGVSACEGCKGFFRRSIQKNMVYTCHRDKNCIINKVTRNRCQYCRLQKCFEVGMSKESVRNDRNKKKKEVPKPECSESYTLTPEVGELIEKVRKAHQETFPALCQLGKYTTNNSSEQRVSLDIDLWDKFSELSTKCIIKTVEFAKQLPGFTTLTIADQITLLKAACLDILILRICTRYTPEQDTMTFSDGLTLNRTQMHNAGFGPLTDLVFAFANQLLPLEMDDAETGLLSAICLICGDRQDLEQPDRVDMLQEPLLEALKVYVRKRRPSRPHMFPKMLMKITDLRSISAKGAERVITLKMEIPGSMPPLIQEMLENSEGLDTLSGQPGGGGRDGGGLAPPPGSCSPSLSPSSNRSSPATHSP

CCOC(=O)C1OC1c1ccccc1 (stereo unspecified)
active: [3] 47 µM | [6] 64.4 µM
inactive: [1] | [2] | [4] | [5] | [7]

CC1=C(Br)C(=O)C(Br)=C/C1=C(/c1ccccc1S(=O)(=O)O)c1cc(Br)c(O)c(Br)c1C
inactive: [1] | [2] | [3] | [4] | [5] | [8] | [9] | [7] | [11]
active: [10] 29.6 µM

CC1(C)CCC[C@]2(C)[C@H]3CCO[C@]3(C)CC[C@@H]12
inactive: [1] | [2] | [3] | [5] | [13] | [14] | [8] | [7] | [11] | [17]
active: [4] 155 µM | [12] 32 µM and 30.7 µM | [13] 32.9 µM | [15] 33.2 µM and 35 µM | [16] 31.2 µM and 38.9 µM | [10] 32.6 µM

O=CCc1ccccc1
inactive: [1] | [2] | [3] | [4] | [5] | [6] | [11] | [17]
active: [7] 22.9 µM | [10] 13.1 µM

CCOC(=O)COC(=O)c1cc(Oc2ccc(C(F)(F)F)cc2Cl)ccc1[N+](=O)[O-]
active: [18] 14.5 µM | [7] 11.1 µM | [10] 22.2 µM
inactive: [1] | [2] | [4] | [5] | [6] | [8] | [11]

O=C(O)c1ccc(O)cc1
inactive: [1] | [2] | [4] | [5] | [6] | [18] | [8] | [9] | [19] | [7] | [10] | [11] | [17]

O=C(c1ccccc1)C(O)c1ccccc1 (stereo unspecified)
inactive: [1] | [2] | [3] | [4] | [5] | [8] | [19] | [7] | [10] | [17]
